One sequence from patent US20230313203, “FLUOROARABINO NUCLEIC ACID (FANA) […] THAT BIND SARS-2 RECEPTOR BINDING DOMAIN AND BLOCK BINDING TO THE ACE2 […] RECEPTOR” (University of Maryland, College Park, published 2023) can be followed below.

Measured potencies and affinities stand elsewhere.

This assay has as its target SARS-CoV-2 spike receptor binding domain (Wuhan) (SARS-CoV-2, UniProt P0DTC2 P0DTC2:319-541). Put plainly: inhibition. The settings on record: XNA; first 20 nt DNA, rest FANA (SEQ ID NO 3).

In the case of “AAAAGGTAGTGCTGAATTCGUCGAACUAAUCCGAAUUGAUGGCAUAAAAAGCAUGUUUAGUUCGCUAUCCAGUUGGCCU”, the binding signal was roughly 3 fold weaker.
